Inconclusive results are not listed. Where a call stands in place of a potency, no number is given. Calls of active or inactive are those of the source. Unless noted, the call rests on the fitted dose curve; in most records, active means well fitted curve in the direction sought with a large enough effect; inconclusive means small, poorly fitted or top-dose-only effect, or another doubt; inactive means no such curve, though single readings can be large; an effect the other way counts as inactive or inconclusive.
Assays:
[1] = qHTS for Inhibitors of Plasmodium falciparum (DD2) proliferation (AID 504314);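 further: parasite DNA measured by SYBR Green fluorescence after red cell lysis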
Summary of the method: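 Fluorescence read-out (ex 485/em 535 nm) of SYBR Green-stained parasite DNA quantifies intraerythrocytic growth. Cultures at 0.3% parasitemia and 2.5% hematocrit were treated for 72 h; data normalized to DMSO and 0.29 uM artemisinin wells.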

[2] = qHTS for Inhibitors of Plasmodium falciparum (GB4) proliferation (AID 504315); further: nearly all actives have a fitted effect of over 50% in size
Summary of the method: (§1)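 Erythrocytes infected with P. falciparum line (0.3% parasitemia, 2.5% hematocrit final) incubated with compounds 72 h at 37 °C, 5% CO2; SYBR Green lysis buffer added, fluorescence read next day. Normalized to 0.29 uM artemisinin and DMSO.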

[3] = qHTS for Inhibitors of Plasmodium falciparum (7G8) proliferation (AID 504316); further: series mostly up to about 6.7 µM; nearly all actives have a fitted effect of over 65% in size
Summary of the method: as §1

[4] = qHTS for Inhibitors of Plasmodium falciparum (CP250) proliferation (AID 504320)
Summary of the method: as §1

[5] = target: Mitogen-activated protein kinase 10 (Mus musculus) (UniProt Q61831); assay: JNK3 AlphaScreen Assay (AID 530; active means well fitted curve in either direction with a large enough effect, not every such curve was filed as active;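 further: kinase came from lysate of stimulated human HepG2 cells; signal reports phosphorylation of biotinylated GST-cJun 1-79 at Ser73 with 10 µM ATP; series mostly up to about 57 µM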)
Summary of the method: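 Room-temperature AlphaScreen kinase assay; pre-activated HepG2 lysate as JNK3 source, biotin-GST-cJun(1-79) substrate, 10 uM ATP, compound 15 min preincubation.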

[6] = target: 3',5'-cyclic-AMP phosphodiesterase 4B (Homo sapiens) (UniProt Q07343); assay: qHTS Assay for Inhibitors of PDE-IV (AID 607; active means well fitted activation curve with a large enough effect in the main read-out, with a control signal flat, not every such curve was filed as active)
Summary of the method: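 Live HEK293 cells with a modified cyclic nucleotide-gated (CNG) channel report intracellular cAMP via membrane-potential dye fluorescence (ex 535/em 590 nm). Endogenous PDE-IV was targeted. Compounds were tested at up to 22.9 uM final; RO 20-1724 100 uM served as control.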

[7] = target: Cytochrome P450 2C9 (Homo sapiens) (UniProt P11712); assay: qHTS Assay for Inhibitors and Substrates of Cytochrome P450 2C9 (AID 883); further: potency means the concentration at half of the fitted maximal effect; nearly all actives have a fitted effect of over 60% in size
Summary of the method: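 Inhibition of CYP2C9 is scored as loss of luminescence, with 57uM sulphaphenazole defining 100% inhibition. Substrate Luciferin-H is used at 100uM, equal to its KM; enzyme at 10nM in 25mM KPO4, 60 min at 37C with NADPH regeneration.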

[8] = target: Cytochrome P450 3A4 (Homo sapiens) (UniProt P08684); assay: qHTS Assay for Activators of Cytochrome P450 3A4 (AID 885); further: nearly all actives have a fitted effect of over 65% in size
Summary of the method: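 Quantitative HTS format: compounds preincubated with 20nM human CYP3A4 and Luciferin-PPXE substrate at KM, reaction started by NADPH regeneration, stopped after 60 min, luciferase luminescence read 20 min later.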

[9] = qHTS for Inhibitors of Plasmodium falciparum (HB3) proliferation (AID 504318); further: nearly all actives have a fitted effect of over 60% in size
Summary of the method: as §1

[10] = target: Cytochrome P450 3A4 (Homo sapiens) (UniProt P08684); assay: qHTS Assay for Inhibitors and Substrates of Cytochrome P450 3A4 (AID 884); further: potency means the concentration at half of the fitted maximal effect; nearly all actives have a fitted effect of over 50% in size
Summary of the method: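 20 nM human CYP3A4 with 25 uM Luciferin-PPXE (at KM) in 200 mM KPO4, preincubated 10 min with compound; NADPH regeneration started a 60 min RT reaction. Luciferin detected by luminescence, normalized to 57 uM ketoconazole as full inhibition.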

3',5'-cyclic-AMP phosphodiesterase 4B (Homo sapiens), sequence (Q07343 whole entry, looked up): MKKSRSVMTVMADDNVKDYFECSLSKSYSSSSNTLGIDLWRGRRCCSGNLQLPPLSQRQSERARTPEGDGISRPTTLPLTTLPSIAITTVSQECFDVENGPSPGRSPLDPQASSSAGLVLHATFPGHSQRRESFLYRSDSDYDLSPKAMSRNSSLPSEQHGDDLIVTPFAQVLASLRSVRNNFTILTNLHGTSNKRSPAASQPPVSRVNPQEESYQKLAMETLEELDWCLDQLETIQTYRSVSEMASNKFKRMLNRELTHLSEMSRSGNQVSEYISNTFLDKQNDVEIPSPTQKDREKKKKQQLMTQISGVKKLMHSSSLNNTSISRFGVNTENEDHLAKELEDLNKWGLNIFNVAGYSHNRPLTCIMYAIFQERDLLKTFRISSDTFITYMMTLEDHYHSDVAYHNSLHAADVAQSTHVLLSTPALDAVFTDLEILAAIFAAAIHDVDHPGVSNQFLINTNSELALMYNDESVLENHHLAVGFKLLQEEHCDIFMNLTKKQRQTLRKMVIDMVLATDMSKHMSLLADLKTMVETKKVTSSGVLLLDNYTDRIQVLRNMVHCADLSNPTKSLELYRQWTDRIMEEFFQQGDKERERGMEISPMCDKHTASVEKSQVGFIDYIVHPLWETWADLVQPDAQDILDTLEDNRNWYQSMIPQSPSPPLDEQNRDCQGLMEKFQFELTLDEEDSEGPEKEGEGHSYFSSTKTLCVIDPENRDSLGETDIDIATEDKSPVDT
Cytochrome P450 3A4 (Homo sapiens), sequence (P08684 whole entry, looked up): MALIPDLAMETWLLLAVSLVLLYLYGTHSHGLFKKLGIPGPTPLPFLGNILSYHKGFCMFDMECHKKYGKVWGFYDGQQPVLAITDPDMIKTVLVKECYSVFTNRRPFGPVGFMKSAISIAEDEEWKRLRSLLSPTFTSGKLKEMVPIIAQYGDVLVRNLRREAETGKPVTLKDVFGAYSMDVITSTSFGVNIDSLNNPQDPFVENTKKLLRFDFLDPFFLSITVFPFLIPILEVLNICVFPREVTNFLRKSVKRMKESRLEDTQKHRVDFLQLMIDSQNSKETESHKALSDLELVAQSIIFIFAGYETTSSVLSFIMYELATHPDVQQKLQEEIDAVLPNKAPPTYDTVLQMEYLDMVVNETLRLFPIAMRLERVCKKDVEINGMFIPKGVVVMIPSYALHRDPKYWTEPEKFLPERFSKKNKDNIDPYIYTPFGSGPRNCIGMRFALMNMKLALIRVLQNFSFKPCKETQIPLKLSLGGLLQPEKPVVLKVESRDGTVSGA
Cytochrome P450 2C9 (Homo sapiens), sequence (P11712 whole entry, looked up): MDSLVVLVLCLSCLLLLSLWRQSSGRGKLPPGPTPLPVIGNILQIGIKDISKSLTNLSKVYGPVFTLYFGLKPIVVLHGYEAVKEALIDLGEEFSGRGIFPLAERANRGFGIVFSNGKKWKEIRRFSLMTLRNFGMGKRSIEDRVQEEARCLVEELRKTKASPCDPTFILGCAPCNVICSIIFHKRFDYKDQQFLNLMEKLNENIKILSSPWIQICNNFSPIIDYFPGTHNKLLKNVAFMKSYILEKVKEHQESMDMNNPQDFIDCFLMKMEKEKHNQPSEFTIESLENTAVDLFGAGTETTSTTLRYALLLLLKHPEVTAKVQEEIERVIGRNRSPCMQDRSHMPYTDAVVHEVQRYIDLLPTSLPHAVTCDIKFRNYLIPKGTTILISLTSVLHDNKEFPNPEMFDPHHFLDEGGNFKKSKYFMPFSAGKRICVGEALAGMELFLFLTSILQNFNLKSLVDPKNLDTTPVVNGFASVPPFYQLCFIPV

With `COCC(=O)N1CCc2nc(-c3ccc(OC)cc3C)c3c(c2C1)CO[C@@H](c1ccccc1)C3` the Potency [1] was “inactive”, the Potency [2] was “inactive” and the Potency [3] was “inactive”. For the same molecule, the Potency [4] was “inactive”.

For `O=C(NCCF)[C@H]1C[C@@H]1[C@H](NP(=O)(c1ccccc1)c1ccccc1)c1ccccc1`, the Potency [5] was “inactive” and the Potency [6] was “inactive”.

With `CCCCc1nc2c(c3c1C[C@H](C)OC3)CN(S(=O)(=O)c1ccc(C#N)cc1)CC2` the Potency [1] was “inactive”, the Potency [2] was “inactive” and the Potency [3] was “inactive”. The Potency [4] was “inactive”.

For `CCN1C(=O)N[C@@H](CCc2ccccc2)[C@H](C(=O)OC)[C@H]1C`, the Potency [1] was “inactive”, the Potency [2] was “inactive” and the Potency [3] was “inactive”. The Potency [4] was “inactive”.

For `O=C(NCc1ccccc1)[C@@H]1C[C@H]1[C@@H](NP(=O)(c1ccccc1)c1ccccc1)c1ccccc1`, the Potency [5] was “inactive” and the Potency [6] was “inactive”.

With `COC(=O)[C@@H]1C[C@H]1[C@@H](NC(=O)Oc1ccc(F)cc1)c1ccccc1` the Potency [5] was “inactive”, the Potency [6] was “inactive” and the Potency [7] was 3.98 µM (active). For the same molecule, the Potency [8] was “inactive”.

With `COC(=O)CCC(=O)OC1(C)C(=O)C=C2C=C(C3CC3)N(Cc3ccccc3)C=C2C1=O` (stereo unspecified) the Potency [1] was “inactive”, the Potency [2] was “inactive” and the Potency [3] was “inactive”. The Potency [4] was “inactive”.

In the case of `CCCC[C@@H]1C[C@H]1C(NC(=O)c1cccs1)c1ccc(-c2ccccc2)cc1` (stereo partly specified), the Potency [5] is reported as “inactive”, the Potency [7] is reported as 1.58 µM (active) and the Potency [8] is reported as “inactive”.

In the case of `C=CC1=C2C=C(C3CC3)N(CCCCO)C=C2C(=O)C(C)(OC(=O)c2ccco2)C1=O` (stereo unspecified), the Potency [1] is reported as “inactive”, the Potency [2] is reported as “inactive” and the Potency [9] is reported as “inactive”. The Potency [4] was “inactive”.

With `Nc1ccccc1C#Cc1ccccc1` the Potency [6] was “inactive” and the Potency [8] was “inactive”.

In the case of `C[C@H]1Cc2c(COc3ccccc3)nc3c(c2CO1)CN(C(=O)Nc1cccc(C#N)c1)CC3`, the Potency [1] is reported as “inactive”, the Potency [2] is reported as “inactive” and the Potency [3] is reported as “inactive”. For the same molecule, the Potency [4] was “inactive”.

In the case of `COC(=O)[C@@H]1C[C@H]1[C@@H](NS(=O)(=O)c1ccc(-c2ccccc2)cc1)c1ccccc1`, the Potency [5] is reported as “inactive” and the Potency [6] is reported as “inactive”.

With `O=C(NCc1ccccc1)[C@H]1C[C@@H]1[C@H](NP(=O)(c1ccccc1)c1ccccc1)c1ccccc1` the Potency [5] was “inactive” and the Potency [6] was “inactive”.

For `CCCc1cc2c(n1Cc1ccc(OC)cc1)C(C)C1CN(C(=O)c3ccccc3)C(C)(C(=O)OC)C21` (stereo unspecified), the Potency [6] was “inactive”, the Potency [10] was 3.16 µM (active) and the Potency [8] was “inactive”.

For `CO[C@@H]1/C=C\O[C@]2(C)Oc3c(C)c(O)c4c(O)c(c(/C=N\N5CCN(C)CC5)c(O)c4c3C2=O)NC(=O)/C(C)=C\C=C/[C@H](C)[C@H](O)[C@H](C)[C@H](O)[C@H](C)[C@H](OC(C)=O)[C@@H]1C`, the Potency [6] was “inactive”.

With `COC(=O)[C@H]1C[C@@H]1[C@H](NS(=O)(=O)c1ccc(-c2ccccc2)cc1)c1ccccc1` the Potency [5] was “inactive”.

For `C=CC1=C2C=C(C3CC3)N(CCCN(CC)CC)C=C2C(=O)C(C)(OC(=O)c2ccco2)C1=O` (stereo unspecified), the Potency [1] was “inactive”, the Potency [2] was “inactive” and the Potency [3] was “inactive”. For the same molecule, the Potency [4] was “inactive”.

For `CC[C@@]1(O)C(=O)COc2c1cc1n(c2=O)Cc2c-1nc1cccc(C(C)C)c1c2[Si](C)(C)C`, the Potency [5] was “inactive” and the Potency [8] was “inactive”.

For `Cc1cc(CNC(=O)[C@@H]2C[C@H]2[C@@H](NP(=O)(c2ccccc2)c2ccccc2)c2ccccc2)nn1C`, the Potency [5] was “inactive”, the Potency [6] was “inactive” and the Potency [10] was 0.398 µM (active). For the same molecule, the Potency [8] was “inactive”.
